D3 ag – D3 dopamine receptor (human) agonism | P35462 | D3R DiscoveRx beta-arrestin cells, luminescence, 90 min | max activation, % | 0.58% of 410,000 active; in the data active = max activation above about 30%; also: 0% is about no effect
Target sequence (P35462 whole entry, looked up): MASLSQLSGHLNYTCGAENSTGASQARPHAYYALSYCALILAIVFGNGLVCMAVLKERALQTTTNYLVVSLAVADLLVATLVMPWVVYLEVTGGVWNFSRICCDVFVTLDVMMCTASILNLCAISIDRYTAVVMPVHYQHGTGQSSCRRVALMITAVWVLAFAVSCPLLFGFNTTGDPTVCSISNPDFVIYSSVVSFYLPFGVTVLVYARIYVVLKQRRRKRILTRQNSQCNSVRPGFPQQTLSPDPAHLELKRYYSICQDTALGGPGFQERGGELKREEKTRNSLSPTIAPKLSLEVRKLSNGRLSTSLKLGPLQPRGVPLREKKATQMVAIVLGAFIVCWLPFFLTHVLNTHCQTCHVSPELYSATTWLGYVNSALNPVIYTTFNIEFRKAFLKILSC
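Agonist mode: compounds and dopamine controls were applied to plated cells for 90 min at 37 degrees C after an overnight attachment at 1500 cells/well. Luminescent read-out followed 30 - 60 minutes at room temperature with DiscoveRx detection reagent.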
S2 tox – cell viability loss in ATXN counter-screen | S2 cells (HEK-293 line with an ATXN2-luciferase reporter) viability, CellTiter-Fluor protease fluorescence, 24 h | Potency, µM (highest dose often 56.7 µM), most hits filed as cytotoxic | 0.49% of 400,000 active; also: potency is read from the fitted curve at half-maximal effect; nearly all actives have a fitted effect of over 40% in size
TGFb inhibitor – blocks TGF-b signaling | 1.2% of 410,000 active | HepG2 CAGA-GFP TGF-b/SMAD3 reporter, GFP fluorescence, 18 h; TGF-beta stimulated, 500 pg/mL final | Potency, µM (titrated, usually from 46.1 µM), for inactives: at the top dose activity, negative = inhibition, usual class: inhibitors | AID 588855; also: potency is read from the fitted curve at half-maximal effect; % is scaled to controls: 0 for no effect and ±100 for the full control effect; nearly all actives have a fitted effect of over 65% in size
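Inhibition was scored as loss of TGF-beta-induced (500 pg/mL final, 18 hours, 37 degrees C) GFP in HEPG2 cells carrying a CAGA-GFP reporter, in DMEM with 1% FBS. Well GFP was summed per cell; Activity was normalised to unstimulated and stimulated DMSO wells, then concentration-response fitting.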
HepG2 viability – kills HepG2 cells in TGF-b inhibitor counter-screen; HepG2 CAGA-GFP viability, ATP luminescence, 18 h; Potency, µM (doses to about 46.1 µM), for inactives: at the top dose activity change, negative = cytotoxicity, actives largely listed as cytotoxic; 0.76% of 410,000 active; AID 588856; also: potency is read from the fitted curve at half-maximal effect
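CellTiter-Glo luminescence gave cytotoxicity after 18 hours at 37 degrees C. The cells were HepG2 CAGA-GFP in 1% FBS DMEM, stimulated with 500 pg/mL TGF-beta after compound addition. %Activity was normalised to no-cell wells (complete cell-killing) and DMSO (no toxicity), and curves were fitted and classified.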
DRD3 antagonist – blocks the human D3 dopamine receptor; D3R cells, DiscoveRx beta-arrestin luminescence, antagonist mode; active compounds read low; 2.5% of 360,000 active; max response, negative = inhibition, %; AID 652054; P35462; in the data active = max response below about -50%; inconclusive = no clear call, values can overlap the other calls; also: % is scaled to controls: 0 for no effect and ±100 for the full control effect
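Cells expressing the human receptor were seeded at 1500 cells/well, incubated overnight at 37 degrees C in 5% CO2, then exposed to library compounds with dopamine controls for 90 minutes at 37 degrees C before luminescent detection.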
ATXN2 expr inh – reduces ATXN2 reporter expression in HEK-293 cells | Potency, µM (doses to about 57 µM), inactives show top-dose activity change, negative = inhibition, most hits filed as inhibitors | HEK-293 ATXN2-luciferase reporter, luminescence, 24 h | 0.72% of 360,000 active; also: potency is read from the fitted curve at half-maximal effect; % is scaled to controls: 0 for no effect and ±100 for the full control effect; nearly all actives have a fitted effect of over 55% in size
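ATXN2-luciferase reporter cells (luciferase flanked by upstream and downstream ATXN2 gene portions) were treated 24 h at 37 °C with compounds at up to 57 uM. SteadyGlo luminescence gave expression; GF-AFC fluorescence gave viability.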
Numbers without * were called inactive; i = inactive; ? = inconclusive; · = no result shown; [ ] = dose if it differs, or a comment. Most compounds without a hit are left out; they make up all but 4.7% or so of the library. Unless noted, calls follow the shape of the dose curve; as a rule, active = well fitted curve in the direction sought with a large enough effect; inconclusive = small, poorly fitted or top-dose-only effect, or another doubt; inactive = no such curve, though single readings can be large; an effect the other way counts as inactive or inconclusive.

SMILES	D3 ag	S2 tox	TGFb inhibitor	HepG2 viability	DRD3 antagonist	ATXN2 expr inh
Cc1cccc(N(C(=O)CNC(=O)c2ccco2)C(C(=O)NC2CCCCC2)c2cccnc2)c1 (configuration not stated)	-29	i	-30%	-20%	-17	-7%
C=C[C@@H]1c2c(F)cccc2N(S(=O)(=O)c2ccc(C)cc2)[C@H](c2ccc(OC(C)=O)cc2)C1(C#N)C#N	1	32µM*	?	-90%	?	?
COc1ccccc1N1CCN(CC(O)COc2cc(C)cc(C)c2)CC1 (configuration not stated)	-31	i	-2%	-16%	·	-15%
COc1ccccc1CCNc1ncnc2sc(C(=O)N3CCCC3)c(C)c12	·	i	·	·	·	·
CCOc1ccccc1N1CCN(Cc2cccc(OC)c2OC)CC1	-2	i	-17%	-19%	-89*	-15%
CCCCCCn1c(=O)n2n(c1=O)[C@@H]1CN(S(=O)(=O)c3ccc(C)cc3)C[C@]1(O)[C@@H](OC(=O)NC1CCCC1)C2	0	·	11µM*	-30%	-4	?
COc1ccc(Nc2nnc(-n3nc(C)cc3C)c3ccccc23)cc1	-6	i	-16%	-1%	·	4%
C[C@@H]1CN([C@H](C)CO)S(=O)(=O)c2ccc(Br)cc2O[C@@H]1CN(C)Cc1ccc(-c2ccccc2)cc1	-11	?	16µM*	-57%	-16	?
C=CCc1c(C)nc(C)nc1N/N=C/c1ccccc1O	-21	?	?	-48%	-113*	-38%
Cc1ncc2c(c1CNC(=O)c1cncs1)CCN(C(=O)c1cccc(-c3cccc(F)c3)c1)C2	·	i	·	·	·	·
Cc1onc(-c2c(F)cccc2Cl)c1C(=O)OCC(=O)Nc1cccc(S(=O)(=O)N(C)C)c1	-26	?	?	7.1µM*	-97*	-31%
Cn1cnc(S(=O)(=O)N2CCC(C(=O)Nc3ccc(OC(F)(F)F)cc3)CC2)c1	-12	·	-15%	-13%	·	·
Cc1ccccc1-c1nc(S(=O)(=O)c2ccc(Cl)cc2)c(NCCN2CCOCC2)o1	-24	i	-22%	-22%	?	-13%
CCC(C)(C)c1ccc(OCCCC[n+]2cccc(C)c2)c(C(C)(C)CC)c1	-6	?	10µM*	-196%	-2	?
Cc1cccc(OCCN2CSC(=S)N(C)C2)c1	-6	i	2%	-3%	-9	-22%
CCOc1ccc(CCNC(=O)c2ccc(CS(=O)(=O)Cc3ccccc3Cl)o2)cc1OCC	-6	·	?	-28%	·	·
CCCOc1cccc(-c2cc(C(=O)N/N=C/c3ccccn3)c3ccccc3n2)c1	-27	?	?	-2%	?	7.1µM*
Brc1ccc(OCc2ccccc2)c(CNCc2ccncc2)c1	-40	?	-1%	-34%	-62*	?
CCc1nnc(NC(=O)c2nc(S(=O)(=O)Cc3ccc(C)cc3)ncc2Cl)s1	-19	·	?	-183%	-50*	?
Cc1cccc(C)c1NC(=O)CSCc1cnn(-c2ccccc2)c1-n1cccc1	3	·	?	-16%	·	·
Cc1ccc(C(=O)N/N=C/c2ccc(-c3cccc(Cl)c3)o2)cn1	5	i	?	-12%	19	-30%
CSCC(C)N1CCC(CO)(CCc2ccccc2)CC1 (configuration not stated)	-5	i	6%	-15%	44	-17%[11.3 µM]
COc1ccc(-c2cc(C(F)(F)F)nc(SCCC(=O)Nc3cc(C)ccc3O)n2)cc1	37*	i	4%	2%	·	6%
COc1ccccc1OCCN1CSC(=S)N(C)C1	-10	?	?	-21%	?	28µM*
COc1cc2c(cc1NC(=O)Nc1ccccc1)oc1ccccc12	-15	i	?	7.1µM*	?	4%
SMILES	D3 ag	S2 tox	TGFb inhibitor	HepG2 viability	DRD3 antagonist	ATXN2 expr inh
Cc1cccc(CN2CCc3c([nH]c4ccccc34)C2)c1	-15	i	-28%	-24%	-90*	-7%
O=C1c2ccccc2S(=O)(=O)c2cc(N3CCN(C(=O)c4ccccc4)CC3)ccc21	64*	i	-2%	-11%	102	9%
C#Cc1ccc([C@H]2C=C(C(=O)OCC=C)O[C@@H](OCC)[C@@H]2CCCO)cc1	62*	?	-32%	-8%	64	-34%
Cc1ccc(NC(=O)Cn2nnc(C(=O)NCCc3ccccc3)c2N)cc1	-6	i	-7%	10%	·	-15%
CC(=O)OC/C=C(C)/C=C/C=C(C)/C=C/C1=C(C)CCCC1(C)C	7	i	·	·	·	4%
O=c1cc(-c2ccccc2)n(S(=O)(=O)c2ccc3ccccc3c2)o1	-5	i	-7%	-18%	-77*	-3%
CCN1CCN(CCCN(Cc2ccco2)C(=S)Nc2ccc(Cl)c(C)c2)CC1	-15	i	-12%	11µM*	-29	-22%
C[C@@H]1CN([C@@H](C)CO)C(=O)c2cc(Br)cnc2O[C@H]1CN(C)Cc1cccnc1	8	i	3%	-7%	23	8%
O=C(CCNS(=O)(=O)c1ccc(Br)s1)NC1CCCC1	-3	i	?	4%	-103*	-8%
CCOC(=O)C1Cc2ccccc2CN1 (configuration not stated)	-17	i	-7%	-23%	-66*	3%
CCc1ccccc1OC[C@@H](O)CN[C@H]1CCCc2ccccc21	-59	?	?	-104%	-53*	?
Cc1ccc(-n2c3c(c(=O)[nH]c2=O)C(NC(=O)c2ccccc2C)(C(F)(F)F)C(=O)N3)cc1 (configuration not stated)	6	i	16%	5%	·	14%
Cc1ccc2c(=O)[nH]c(Cc3ccccc3C(=O)O)nc2c1	40*	i	0%	19%	110	·
O=C(c1cccs1)N(Cc1cccnc1)c1nc2c(Cl)cccc2s1	-6	·	18µM*	-42%	·	·
COC(=O)c1ccc(C)c(NC(=O)c2ccc(CN3CCc4ccccc4C3)cc2)c1	-19	i	-18%	-4%	-92*	?
COc1cc(/C=C2\SC(=S)N(NC(=O)c3ccc(O)cc3)C2=O)ccc1O	-4	·	36%	-4%	-21	20%
Cc1c2cnn(CC(=O)NC(C)C)c(=O)c2c(C)n1Cc1cccc(Cl)c1	1	·	-11%	5%	·	·
COc1cnc(-c2ccccn2)nc1Sc1cccc(Cl)c1	-5	?	4%	-19%	-71*	?
Cc1ccc(S(=O)(=O)NC(C)(C)CN2CCNCC2)cc1	-24	?	5%	0%	?	-11%
C[N+](C)(C)c1ccc(/C=C2\C=Cc3ccccc32)cc1	·	·	11%	-31%	·	·
COc1cc(OC)c(NC(=O)c2ccc3c(Cl)c4c(nc3c2)CCCC4)cc1Cl	7	i	1%	8%	·	13%
CC(=O)Oc1ccc(N(C(C)=O)S(=O)(=O)c2ccc(C)cc2)c2ccccc12	-12	?	-30%	-36%	-12	27µM*

Compound activity deposited in PubChem by National Center for Advancing Translational Sciences (NCATS).
